AT treatment – candidate therapy for ataxia-telangiectasia; F2112 A-T fibroblasts, KAP-1 phosphorylation AlphaLISA; neocarzinostatin DNA damage 30 min before lysis; Potency, µM (series often up to 57.5 µM), usual class: activators; 320,000 compounds, 0.19% hits; further: nearly all actives have a fitted effect of over 45% in size
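ATM-like activity read as KAP-1 phosphorylation via AlphaLISA donor/acceptor antibody pairs after lysis and 6 hr at 25C. Cells were ATM-null patient fibroblasts (F2112, hTERT), dosed 60 min, then exposed to the DSB inducer NCS for 30 min.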
TCR activator – T cell receptor activation | primary human leukocytes, anti-CD3, IL-2 HTRF, 48 h | Potency, µM (series often up to 9.22 µM), most hits filed as activators | 330,000 tested, under 10 active | AID 504894
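Primary human leukocytes receive a-CD3 beads and test compound and are incubated 48 hr. Secreted IL-2 is then assayed by HTRF, measuring 665nm acceptor emission after 320nm excitation of the europium donor.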
Nrf2 inh – blocks Nrf2 signaling; A549 ARE-Fluc reporter, luciferase luminescence, 18-24 h; Potency, µM (top dose mostly 46 µM), usual class: inhibitors; 360,000 compounds, 2.1% hits; AID 504444; further: nearly all actives have a fitted effect of over 60% in size
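Nrf2 activity is the BugLite luminescence, read 15 min after reagent at room temperature, following CellTiter-Fluor cytotoxicity readout (30 min, 37C). Compound titrations were applied for 18-24 h to 5000 A549 ARE_Fluc cells/well in 5% FBS OPTI-MEM.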
CCT modulator – cytosolic chaperonin activity modulation. purified chaperonin ATPase assay, HTRF ADP detection, 30 min. activity change, % (concentration not given with the values), hits read low. 360,000 compounds, 0.3% hits. AID 651819; in the data active means activity change below about -30%
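First, chaperonin was dispensed at 40 nM or 20 nM final depending on batch activity. Next, compounds were pinned at 76 uM and ATP added at 10 uM. After 30 min at 37 °C, ADP detection reagents ran 30 min at ambient temperature.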
Nrf2 ARE act – Nrf2 pathway activation; AREc32 ARE-luciferase reporter (MCF7-derived line), luminescence, 24 h; 410,000 compounds, 0.31% hits; AID 624171; Potency, µM (top dose mostly 46.1 µM), actives largely listed as activators; further: nearly all actives have a fitted effect of over 65% in size
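Quantitative high-throughput format: AREc32 reporter cells, 1000 per well, received compound by pin transfer and were incubated 24 hr at 37 deg C, 5% CO2, before Steady-Glo luminescence detection.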
A549 viability – counter-screen for Nrf2 inhibitors: cytotoxicity in A549 cells; A549 ARE-Fluc cells, CellTiter-Fluor viability, 18-24 h; Potency, µM (titrated, usually from 46 µM), actives largely listed as inhibitors; AID 504648; 390,000 compounds, 0.16% hits
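Cytotoxicity counterscreen: CellTiter-Fluor fluorescence was measured in A549 ARE_Fluc cells after 18-24 h of compound exposure in a concentration series. The subsequent BugLite luminescent read reports ARE-luciferase activity.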
Of the large screens only hits and unclear results are named; the others gave an inactive call. The list is not random: actives were taken first. Their share in the collection is about 2.6%. Unless noted, the call rests on the fitted dose curve; in most records, active means well fitted curve in the direction sought with a large enough effect; inconclusive means small, poorly fitted or top-dose-only effect, or another doubt; inactive means no such curve, though single readings can be large; an effect the other way counts as inactive or inconclusive.

O=[N+]([O-])c1ccc(N2CCN(c3ccccc3Cl)CC2)cn1	Nrf2 inh inconclusive, A549 viability inconclusive
COC(=O)C1CCN(c2nc3ccccc3nc2C(C#N)C(=O)NCCc2ccccc2)CC1 (stereo not given)	none
O=C1CCc2cc(S(=O)(=O)NCc3ccccc3)ccc2N1	none (no result: AT treatment, TCR activator, CCT modulator, Nrf2 ARE act)
Cc1ccc2cc(C)c(Sc3nnnn3-c3ccccc3)nc2c1	none
CCc1cccc(C)c1NC(=O)CSc1nnc(CC)n2c1cc1occc12	Nrf2 inh inconclusive (no result: AT treatment, TCR activator, CCT modulator)
COc1ccc2o/c(=N\O)c(C(=O)Nc3ccccc3OC)cc2c1	none
C/C=C\C=C/C(=O)Nc1cccc(C2=NOC3(C2)C[C@@H](C(N)=O)N(C(=O)COc2ccc(Cl)cc2)C3)c1 (stereo not given in full)	AT treatment 3.2µM
COc1ccc(/C(C)=N/Nc2nc(C)cc(-c3ccccc3)n2)cc1	Nrf2 inh 15µM (no result: AT treatment)
CC(=O)c1c(C)[nH]c(C(=O)OCc2ccccc2)c1C	Nrf2 inh inconclusive
CCOC(=O)COc1ccc(S(=O)(=O)N2CCN(c3ccccc3)CC2)cc1	AT treatment 25µM, Nrf2 inh inconclusive
O=S(=O)(/C(=C/c1ccc(C(F)(F)F)cc1)c1nc2ccccc2[nH]1)c1ccccc1	AT treatment 31.6µM, Nrf2 inh inconclusive, Nrf2 ARE act inconclusive, A549 viability inconclusive
Nc1nonc1-n1nnc(C(=O)N/N=C/c2ccc(OCc3ccccc3F)cc2)c1CNc1ccccc1	none
COc1cc(C=CC(=O)c2cc(OC)c(OC)c(OC)c2)cc(OC)c1OC	Nrf2 inh 23µM, A549 viability inconclusive (no result: AT treatment)
CC1CCCN(C(=O)c2ccc(CSc3nc4ccncc4n3Cc3ccccc3)cc2)C1 (stereo not given)	none (no result: AT treatment, TCR activator, CCT modulator)
CC(C)c1ccc(C(=O)Nc2ccc(CN3CCOCC3)cc2)cc1	Nrf2 inh inconclusive
Cc1cc(OCC(=O)N2CCc3ccccc3C2)c2c(-c3ccccc3)cc(=O)oc2c1	Nrf2 inh 16.4µM
Cc1ccccc1OCC(=O)NNC(=O)c1ccc2c(=O)n3c(nc2c1)CCC3	none
C/C=C\C=C\C(=O)N1CC2(CC(c3cccc(NC(=O)COc4ccc(Cl)cc4)c3)=NO2)C[C@H]1C(N)=O (stereo not given in full)	none
Cc1nc(N2CCCCC2)c2c(C)c(C(=O)Nc3cccc(C(F)(F)F)c3)sc2n1	Nrf2 inh 23µM
Nc1cc(=O)[nH]c(=S)n1-c1ccccc1	none
CCn1c(=O)c2c(nc3n2CCCN3Cc2ccccc2)n(C)c1=O	none
CCc1cc(CNC(=O)c2ccc3nc(Cc4ccc(OC)c(OC)c4)oc3c2)on1	Nrf2 inh 20.6µM
O=S(=O)(c1ccc(NC(=S)N2CCOCC2)cc1)N1CCCCC1	none (no result: AT treatment, TCR activator, Nrf2 inh, A549 viability)
CCOc1cc(C)cc2oc(=O)cc(-c3ccccc3)c12	Nrf2 inh inconclusive
CC1=C(C(=O)OCc2ccccc2)C(c2cccc(Cl)c2Cl)CC(=O)N1 (stereo not given)	none (no result: AT treatment, TCR activator, CCT modulator)
CCOc1ccc(-n2c(Cc3ccccc3)nnc2SCc2nc(-c3cccs3)no2)cc1	Nrf2 inh 18µM, A549 viability inconclusive (no result: AT treatment, TCR activator, CCT modulator)
O=C(CCn1cnnn1)Nc1cc(C(F)(F)F)cc(C(F)(F)F)c1	none (no result: AT treatment, TCR activator, CCT modulator)
Cc1ccc(C(C(=O)NC2CCCC2)N(C(=O)Cc2cccs2)c2ccc(C)c(C)c2)o1 (stereo not given)	Nrf2 inh 18µM, A549 viability inconclusive
CCc1ccccc1NC(=O)c1ccc(Cn2nc(N3CCN(c4ccccc4)CC3)ccc2=O)o1	Nrf2 inh inconclusive (no result: AT treatment, TCR activator, CCT modulator)
CCOC(=O)N1CCN(CC(=O)N2c3ccccc3Sc3ccccc32)CC1	AT treatment 17.8µM
COc1ccc2[nH]c3c(N4CCc5ccccc5C4)ncnc3c2c1	Nrf2 inh 16µM, A549 viability 18µM
CCc1ccc(NC(=O)CN2C(C(=O)OC)=C(c3ccccc3)c3ccccc3S2(=O)=O)cc1	none (no result: AT treatment, TCR activator, CCT modulator)
Cc1c(C(=O)NCC2COc3ccccc3O2)oc2ccc(S(=O)(=O)N3CCOCC3)cc12 (stereo not given)	Nrf2 inh 18µM
O=C(C=Cc1cccs1)c1cccs1	Nrf2 ARE act 22µM (no result: AT treatment)
COc1ccc(NC(=S)N2CCC(Cc3ccccc3)CC2)cc1OC	Nrf2 inh inconclusive

Bioassay records from PubChem BioAssay.
